Screening results: PubChem, several laboratories
AI-2 QS modul: Vibrio harveyi AI-2 quorum sensing modulators, primary screen, JMH597 strain, luminescence/OD600 ratio; activity change, % at 7.5 µM; Vibrio harveyi JMH597 AI-2 luminescence/OD600 ratio, 9 h; active compounds read low; strain lacks LuxN and CqsS sensors; 0 = neutral-control median; AID 2094, 2009; 0.4% of 300,000 active; in the data active = activity change below about -75%, passing the limit was not always enough;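 also: luminescence divided by OD600 gain over 9 h not by final OD600 alone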
Cardio protect: cardioprotection against H2O2-induced cell death, primary screen, uHTS, H9c2 cells, ATPLite luminescence; protection from H2O2 cell death, % at 20 µM; AID 588492, 2011; 0.63% of 360,000 active; H9c2 cardiomyocytes, H2O2 injury protection, 2 h;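 active = compounds giving at least 50% protection of heart cells from peroxide-induced death in the single-dose screen, raw or plate-pattern-corrected value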;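 also: 0% = DMSO wells with peroxide and 100% = DMSO wells without peroxide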
SUMO Mot1 rescue: yeast Mot1-301 growth rescue at high temperature, primary screen, SUMOylation pathway inhibitor project, S. cerevisiae, ATP luminescence, 38.5C. growth rescue, % at 18.8 µM. AID 2716, 2010. 1% of 320,000 active. S. cerevisiae Mot1-301 growth rescue; percent above DMSO median, 100 means doubled;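 active = every valid replicate shows activation above 250% relative to neutral control wells; inactive = the rest, any valid replicate at or below 250%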;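 also: OY570 slx delta 5 strain wells were the positive control but not used for scaling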
GRIN3A LBD mod: binders of NR3A ligand-binding domain, primary screen, biophysical, differential scanning fluorimetry, uHTS. NR3A LBD differential scanning fluorimetry, Tm shift; 0% = protein alone, 100% = glycine-bound protein. Tm shift relative to glycine control, % at 25 µM. 2.5% of 340,000 active. AID 1259313, 2017. Glutamate receptor ionotropic, NMDA 3A (GRIN3A) ligand-binding domain;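 active = melting temperature shift of at least 10% of the positive control shift, at one fixed dose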
NTR1 agonist: agonists of human NTR1, primary screen, imaging, U2OS cells, beta-arrestin-GFP, high content | activation, % at 20 µM | 0.17% of 330,000 active | Neurotensin receptor type 1 (Homo sapiens), P30989 | AID 493036, 2011 | NTR1-U2OS beta-arrestin-GFP spot imaging, agonist mode;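 active = activation at or above 40% of the spot to cytoplasm intensity ratio, with at least 20 cells analyzed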;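 also: 0% = DMSO without peptide and 100% = 100 nM NTR1 peptide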
Target sequence (P30989 whole entry, looked up): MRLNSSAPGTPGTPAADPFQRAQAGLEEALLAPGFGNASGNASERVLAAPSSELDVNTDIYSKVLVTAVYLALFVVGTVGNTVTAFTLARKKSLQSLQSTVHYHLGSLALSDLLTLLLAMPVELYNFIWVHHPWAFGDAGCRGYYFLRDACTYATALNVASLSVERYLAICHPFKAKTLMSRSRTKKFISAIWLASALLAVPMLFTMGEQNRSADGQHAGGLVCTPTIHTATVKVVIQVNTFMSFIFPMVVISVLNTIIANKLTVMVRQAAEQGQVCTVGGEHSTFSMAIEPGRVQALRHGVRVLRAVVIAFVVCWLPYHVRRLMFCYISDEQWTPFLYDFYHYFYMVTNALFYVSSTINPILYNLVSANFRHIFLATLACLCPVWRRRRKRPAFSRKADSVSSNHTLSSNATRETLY
AHR act: AHR activators, primary screen, cell-based, luminescence, luciferase reporter, human; Aryl hydrocarbon receptor (Homo sapiens), P35869; AHR-responsive luciferase reporter cells; activation, % at 5 µM; 2.5% of 320,000 active; in the data active = activation above about 47%;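 also: 0% = vehicle wells and 100% = reference agonist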
Numbers without * were called inactive; i = inactive; · = no result shown. Rows were chosen to be rich in hits. Some 6.2% of all compounds tested hit in one or more screens of this group.

SMILES	AI-2 QS modul	Cardio protect	SUMO Mot1 rescue	GRIN3A LBD mod	NTR1 agonist	AHR act
COc1ccc(/C=C2/CCC(CN3CCOCC3)C2=O)cc1 (stereo not drawn)	·	-20	·	3	·	·
COc1ccc(Nc2cc(Nc3cccc(OC)c3)ncn2)cc1	21	0	-11	27*	-1	11
O=C(Nc1ccncc1)Nc1ccc(Cl)cc1	14	-7	-5	26*	2	6
CC(=NO)C1(C)CC=CCC1CO (stereo not drawn)	·	1	·	·	·	·
O=C(N/N=C/c1ccc(N2CCOCC2)cc1)c1ccc(NS(=O)(=O)c2cccs2)cc1	15	-2	-18	-8	0	12
O=C(O)c1cccc2c1C(=O)c1ccc(-c3ccc(Cl)c(C(F)(F)F)c3)cc1S2(=O)=O	·	1	-13	-7	0	5
CCN(CC)c1ccc(N=Cc2cc(Br)ccc2O)cc1	20	-5	1	-2	2	5
CC(C)N(Cc1nc(-c2ccc3c(c2)OCO3)no1)Cc1nccn1C	11	-3	16	-3	2	61*
CC(=O)c1cccc(NC(=O)C2Cc3c(-c4ccc5c(c4)OCO5)ccnc3O2)c1 (stereo not drawn)	·	-9	·	·	·	·
O=C(COC(=O)c1ccc(S(=O)(=O)N2CCCCC2)cc1)NCc1ccc(F)cc1	·	2	·	1	0	·
COc1ccc(OC)c(/C=N\NC(=O)c2cc3c(ccc4ccccc43)o2)c1	14	40	43	22*	4	20
Cc1ccc2nc3c(cc2c1)c(NC(=O)C1CCCO1)nn3CC(C)C (stereo not drawn)	4	6	-2	-2	2	16
Cc1ccccc1NC(=O)c1cc[n+]([O-])cc1	16	3	8	1	0	1
O=C(Cn1cnc2c(nnn2Cc2ccccc2)c1=O)c1ccccc1	6	2	0	12*	2	0
COc1ccc(OCc2cc(C(=O)N3CCC(OC)CC3)no2)c2ccccc12	16	-11	-3	-2	1	51*
CC(C)c1ccccc1OS(N)(=O)=O	21	10	4	0	0	1
CN1CCN(S(=O)(=O)c2ccc(N(C)Cc3c(F)cccc3Cl)nc2)CC1	·	-4	13	0	-2	0
Cc1ccc(/C(=N/Nc2nc3ccccc3s2)C2=C(O)c3ccccc3C2=O)cc1	23	-7	·	19*	6	10
CN(NC(=O)c1ccc(Cl)cc1)c1ncc(C(F)(F)F)cc1Cl	31	1	1	1	0	-1
O=C(COC(=O)c1cc(S(=O)(=O)N2CCCC2)ccc1O)Nc1ccc(S(=O)(=O)N2CCOCC2)cc1	18	-4	-14	-6	-1	2
O=C(Oc1cccc2ccccc12)c1cc(Cl)nc2ccccc12	9	-18	-14	14*	3	11
FC(F)(F)c1cccc(-c2cc3nc(NCCCn4ccnc4)ccn3n2)c1	·	-1	·	·	·	·
Cc1ccc(-n2c(C)nnc2SCC(=O)N(C)c2c(N)n(Cc3ccccc3)c(=O)[nH]c2=O)cc1	·	6	19	0	0	-1
COc1ccc(N2CCN(C(c3ccc4ncccc4c3)c3nnnn3C(C)C)CC2)cc1 (stereo not drawn)	7	-5	-18	-2	1	1
S=C(NC1CCCCC1)N1CCc2ccccc2C1	16	-12	-3	11*	2	4
SMILES	AI-2 QS modul	Cardio protect	SUMO Mot1 rescue	GRIN3A LBD mod	NTR1 agonist	AHR act
CCCCOc1ccc(-c2nnn(CC(=O)NCCc3c[nH]c4ccccc34)n2)cc1	9	-11	-9	17*	1	3
CCOc1cc(C(=O)Nc2cc(C)on2)cc(OCC)c1OCC	27	-1	42	0	-1	64*
CC(C)N1CCc2c(sc(NC(=O)c3cc4cc([N+](=O)[O-])ccc4s3)c2C(N)=O)C1	11	-26	·	10*	4	·
CC(C)C(NC(=O)c1ccc(F)cc1)C(=O)NC1(C)CCS(=O)(=O)C1 (stereo not drawn)	·	11	-12	1	1	0
COc1ccccc1C(CNC(=O)c1ccc(NS(=O)(=O)c2ccc(F)c(C)c2)cc1)N(C)C (stereo not drawn)	-5	1	-15	10*	1	7
CC(=O)Cn1cnc2sc(-c3ccccc3)cc2c1=O	-63	-6	-1	3	4	21
O=C(CCc1nc2ccccc2c(=O)[nH]1)NNC(=O)c1cccc(Cl)c1	25	70*	14	-2	-2	2
Cc1ccc(C)c(C(=O)Nc2cc(C)nn2-c2nc(C)cc(C)n2)c1	8	50*	11	-5	7	9
COc1ccc(NC(=O)c2cc3c(=O)n(C)c4ccccc4c3n2C)cc1Cl	0	8	-29	1	14	-2
COc1ccc(-c2csc3ncnc(N4CCN(c5cccc(Cl)c5)CC4)c23)cc1	21	-1	55	18*	5	2
CC1=NN(c2ccc(Cl)c(C(=O)O)c2)C(=O)/C1=C\c1ccc(-c2ccc(C(=O)O)cc2)o1	18	-6	·	2	·	·
O=C(c1ccccc1Cl)c1c(O)c2ccccc2oc1=O	-3	2	7	0	-1	55*
O=C(CC1C=Cc2ccccc2N1C(=O)c1ccccc1)c1ccccc1 (stereo not drawn)	3	-10	-9	10*	6	13
CSc1ccc(Cn2c(C)c(C(=O)NCc3cccs3)sc2=O)cc1	·	3	·	·	·	·
Brc1cc(Br)c2nc(-c3cccs3)ccc2c1	18	-4	-11	3	9	52*
CCC(=O)Nc1ccc2c(c1)C(=O)N(C)C2=O	12	-4	i	-1	-1	-3
Cc1oc2cc([N+](=O)[O-])c(O)c([N+](=O)[O-])c2c1C(=O)c1ccc(Cl)cc1	25	-11	-12	-3	1	4
Nc1ccccc1N=Cc1ccc(-c2cccc(Cl)c2)o1	2	-28	444*	22*	9	78*
Cc1ccc2nc(/C(C#N)=N/O)[nH]c2c1	31	-5	-11	-12	-1	37
COc1cccc(Nc2ncnc3ccc(Br)cc23)c1	·	-3	·	·	·	·
COc1ccc(NC(C)=O)cc1NC(=O)c1ccc2ccccc2c1	13	11	-4	-6	1	74*
O=C(CN1CCCc2ccccc21)N/N=C/c1ccc(O)cc1O	30	52*	12	7	-3	53*
CC(=O)Nc1ccc(OS(=O)(=O)c2ccc(C)cc2C)cc1	19	3	-16	16*	0	-14
